# Screens: PubChem BioAssay, National Center for Advancing Translational Sciences (NCATS)
# Six1-Eya2 inh = Six1/Eya2 interaction inhibition. activity change, % (test concentration not listed). AID 651725. Q15475+O00167. AlphaScreen GST-Six1/His-Eya2 binding, biochemical; hits give low values. actives 0.56% (n = 360,000); in the data active means activity change below about -65%; inconclusive means mostly about -30% to -63%
# Target sequence (O00167 whole entry, looked up): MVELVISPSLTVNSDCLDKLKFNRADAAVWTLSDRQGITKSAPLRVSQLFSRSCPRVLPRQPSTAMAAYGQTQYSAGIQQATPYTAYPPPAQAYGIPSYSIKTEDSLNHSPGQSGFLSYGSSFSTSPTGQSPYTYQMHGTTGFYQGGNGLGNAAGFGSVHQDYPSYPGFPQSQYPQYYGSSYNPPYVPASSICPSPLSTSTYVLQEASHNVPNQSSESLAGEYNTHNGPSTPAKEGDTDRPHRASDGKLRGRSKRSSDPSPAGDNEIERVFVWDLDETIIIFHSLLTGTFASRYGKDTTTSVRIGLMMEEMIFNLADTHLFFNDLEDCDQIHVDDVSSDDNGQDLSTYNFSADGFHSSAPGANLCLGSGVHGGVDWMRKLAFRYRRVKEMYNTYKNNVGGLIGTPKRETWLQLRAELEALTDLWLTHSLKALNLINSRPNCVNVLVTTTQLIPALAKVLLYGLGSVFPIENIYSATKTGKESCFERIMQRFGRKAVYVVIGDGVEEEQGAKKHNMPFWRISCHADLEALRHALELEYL
# Target sequence (Q15475 whole entry, looked up): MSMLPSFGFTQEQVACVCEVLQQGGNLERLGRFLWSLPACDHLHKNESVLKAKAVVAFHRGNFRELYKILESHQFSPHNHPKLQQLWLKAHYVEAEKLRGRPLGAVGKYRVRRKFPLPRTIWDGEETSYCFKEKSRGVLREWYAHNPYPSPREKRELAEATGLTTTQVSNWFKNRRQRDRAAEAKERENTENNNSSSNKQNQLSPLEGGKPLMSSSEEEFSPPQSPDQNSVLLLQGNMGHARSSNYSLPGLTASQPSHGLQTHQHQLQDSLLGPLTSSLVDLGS
#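 GST-Six1 + His-Eya2 (5X stock: 250/500 nM); Tris pH 8.0, 300 mM NaCl, 0.05% BSA, 0.02% Tween 20; GSH donor/Ni acceptor beads; 1 h 37 °C dark; AlphaScreen readout.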
# IL1B secr inh = inflammasome signaling inhibition, IL-1 beta readout; AID 743279; actives 4.7% (n = 360,000); THP-1 LPS/ATP IL-1B secretion, AlphaLISA, 16 h; hits give low values; activity change, % at 57.5 µM; in the data active means activity change below about -50%; inconclusive means mostly about -30% to -49%
#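 Secreted IL-1B measured by AlphaLISA bead assay after 16 h compound exposure of THP-1 cells; compounds (final up to 57.5 uM) added 1 h before LPS (250 ng/mL) and ATP (1.25 mM) stimulation; lower signal means less secretion.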
# TDP1 inh = inhibitors of human tyrosyl-DNA phosphodiesterase TDP1; Q9NUW8; recombinant TDP1, AlphaScreen DNA substrate cleavage; Potency, µM (series often up to 130 µM), actives largely listed as inhibitors; actives 0.28% (n = 350,000); further: nearly all actives have a fitted effect of over 40% in size
#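 Signal: AlphaScreen proximity between streptavidin donor and anti-FITC acceptor beads on intact substrate. Reaction: Tdp1 1 nM, substrate 15 nM final, 5 min RT after 15 min compound preincubation.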
# DT40 TDP1 no CPT = qHTS for Inhibitors of human tyrosyl-DNA phosphodiesterase 1 (TDP1): qHTS in cells in absence of CPT; actives 15% (n = 420,000); Potency, µM (top dose mostly 46.2 µM), actives largely listed as inhibitors; DT40 Tdp1-/- hTDP1 cells, no CPT, ATP luminescence, 48 h; further: nearly all actives have a fitted effect of over 55% in size
#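 Stably hTDP1-transfected Tdp1-null chicken DT40 cells were treated with library compounds minus camptothecin and grown for at least 48 hr at 37 °C, after which cellular ATP was quantified by luminescence.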
# CtBP-E1A inh = blocks the CtBP interaction with E1A. AlphaScreen GST-E1A/His-CtBP binding, 1536-well; hits give low values. activity change, % (concentration not given with the values). actives 0.49% (n = 340,000). AID 651724; in the data active means activity change below about -65%; inconclusive means mostly about -30% to -63%
#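 GST-E1A and His-tagged CtBP (125 nM each as 5X stock) were preincubated with pin-transferred compound for 2 h at 37 °C in the dark, then glutathione donor and nickel acceptor beads were added for 1 h before AlphaScreen reading.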
# TDP1 cell CPT = DT40-hTDP1 cell growth loss with CPT; actives 12% (n = 420,000); Potency, µM (top dose mostly 46.2 µM), actives largely listed as inhibitors; chicken DT40 Tdp1-/-;hTDP1 cells + 20 nM CPT, ATP luminescence, 48 h; further: nearly all actives have a fitted effect of over 55% in size
#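 Chicken DT40 Tdp1-/- cells stably complemented with human TDP1 were seeded at 400 cells/well in medium containing 20 nM camptothecin, exposed to pin-transferred compounds, and grown at 37 °C for at least 48 hr. Viability was read as ATP luminescence.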
# Hits are given with their value; n = inactive; u = inconclusive; x = not tested or not shown. Only some compounds are listed: those with a hit (about 18% of all), similar ones and a draw of the others. Unless noted, the call rests on the fitted dose curve; in most records, active means well fitted curve in the direction sought with a large enough effect; inconclusive means small, poorly fitted or top-dose-only effect, or another doubt; inactive means no such curve, though single readings can be large; an effect the other way counts as inactive or inconclusive.
SMILES,Six1-Eya2 inh,IL1B secr inh,TDP1 inh,DT40 TDP1 no CPT,CtBP-E1A inh,TDP1 cell CPT
COc1ccc(NC(=O)c2cc(-c3cc(C)cc(C)c3O)n[nH]2)cc1Cl,n,-79,n,u,n,21µM
Cc1cccnc1NC(=O)c1ccc(S(=O)(=O)N2CCC(C)CC2)cc1,n,u,x,n,n,n
O=C(CNC(=O)c1ccc(OC(F)F)cc1)Nc1cccc(S(=O)(=O)N2CCCC2)c1,n,n,n,n,n,n
COc1ccc(Cl)cc1C1CC(=O)Nc2cc3c(cc21)OCCO3 (stereo not drawn),x,x,n,0.366µM,x,0.651µM
CC1=C(C(=O)N2CCCCCC2)CC(CC(=O)NCc2cccc3ccccc23)C(=O)N1CCC1=CCCCC1 (stereo not drawn),n,-63,x,u,n,u
O=C(NCC1CC1)c1cccc2c1C(=O)c1ccc(N3CCCC3)cc1S2(=O)=O,n,n,n,u,x,u
CCN(CC(=O)Nc1ccc(NC(C)=O)cc1)C(=O)C1CCN(C(=O)c2ccccc2C)CC1,n,n,x,n,n,n
Cc1ccc(NC(=O)c2ccc(S(=O)(=O)N3CCOCC3)cc2)cc1,n,n,x,n,n,n
Cc1ccccc1Nc1nc2ccccc2n1C(C)C,n,n,n,n,n,n
O=C1CSCN1c1cc(Cl)ccc1Cl,n,n,n,n,n,n
S=C(NCCCN1CCOCC1)N1CCN(c2nc(-c3ccccc3)cs2)CC1,n,-87,n,23µM,n,u
CCCNC(=O)c1ccccc1N1CCN(CCCCN2C(=O)C3CCCCN3C2=O)CC1 (stereo not drawn),n,n,x,n,x,n
Cn1c(O)c(N=Nc2ccc(F)cc2)c2ccccc21,n,n,n,n,n,n
Nc1ccccc1S(=O)(=O)NCCCCc1ccccc1,n,n,x,u,x,n
O=C(CCl)Nc1ccccc1C(=O)NCc1ccccc1,n,-83,n,u,n,23µM
Cc1ccc(CNC(=O)CSc2nc3c(sc4ccccc43)c(=O)n2CCCN2CCCC2)cc1,n,-90,n,u,n,23µM
Cc1ccccc1[C@H](NC1c2ccccc2C=Cc2ccccc21)P(=O)(c1ccccc1)c1ccccc1,n,-74.3,x,u,n,u
COCCNC(=O)C1CCCN(C(=O)c2ccc3sccc3c2)CC1 (stereo not drawn),n,n,x,n,n,n
O=S(=O)(Nc1cc(Sc2cccc3cccnc23)c(O)c2ccccc12)c1ccc(F)cc1,-94.4,-98.3,n,0.92µM,-92.2,0.581µM
CCCNC(=O)CN1CCN(c2cc3ccccc3c(Cl)n2)CC1,n,n,n,16.4µM,n,u
COc1cccc(N2CCN(C(=O)c3[nH]c(C)c(C(C)=O)c3C)CC2)c1,n,n,n,4.5µM,n,5.6µM
Cc1ccc(C(CC(=O)NCC2(c3ccccc3)CCCC2)c2ccccc2)c(O)c1 (stereo not drawn),x,x,n,16.4µM,x,23.1µM
COc1ccc(-c2nnc3c4ccccc4c(C)nn23)cc1,n,n,n,18.4µM,n,u
COc1ccccc1Nc1nc(-c2ccc([N+](=O)[O-])cc2)nc2ccccc12,n,n,x,u,n,u
O=Cc1c(-c2ccccc2)cc2oc3ccccc3cc1-2,n,n,x,13µM,x,u
SMILES,Six1-Eya2 inh,IL1B secr inh,TDP1 inh,DT40 TDP1 no CPT,CtBP-E1A inh,TDP1 cell CPT
CC(=O)c1ccc(NC(=O)CC(C)S(=O)(=O)c2ccc3c(c2)CCN3C(C)=O)cc1 (stereo not drawn),n,n,n,n,n,n
O=c1cc(C(F)(F)F)[nH]c2c(OC(F)(F)F)cccc12,n,-59.0,n,u,n,n
O=[N+]([O-])c1ccccc1NCc1c(O)ccc2ccccc12,n,n,x,u,x,u
CCc1ccc2oc(C(=O)N3CCN(c4ccc(OC)cc4)CC3)cc(=O)c2c1,n,-84.4,x,u,n,n
CCN1CCN(C2CCN(C(C)=O)CC2)CC1,x,x,n,x,x,x
C[C@@H]1CN([C@@H](C)CO)C(=O)c2cc(N(C)C)ccc2O[C@@H](C)CCCCO[C@@H]1CN(C)S(=O)(=O)c1cccs1,n,n,x,16.4µM,n,18.4µM
O=C(N/N=C/c1c(Cl)cccc1Cl)c1n[nH]c2c1CCCC2,n,n,n,12µM,x,23µM
O=C(C[C@H]1C(=O)N(Cc2ccccc2)C[C@@H]1Cc1ccccc1)Nc1ccccc1,n,n,x,11µM,n,13µM
Cc1ccccc1OCCCCCCN1CCNCC1,n,-74,x,16µM,n,23µM
COc1ccc(NC(=O)Nc2ccc(F)cc2)cn1,n,n,x,7.31µM,x,16.4µM
COc1ccc(NC(=O)C(=O)NCC2(c3ccccc3)CCCC2)c(OC)c1,x,x,n,u,x,u
O=C(Cn1nc(-c2ccco2)ccc1=O)Nc1ccc(Cl)c(Cl)c1,n,n,n,n,n,n
S=C(NCCCN1CCOCC1)N1CCN(c2nc(-c3ccc(Cl)cc3)cs2)CC1,n,-70,n,4.1µM,n,7.3µM
Cn1c(=O)c2c(nc(SCC(=O)NCc3ccc4c(c3)OCO4)n2Cc2ccc(F)cc2)n(C)c1=O,n,n,n,u,n,u
Cc1cc(C)cc(NS(=O)(=O)c2ccc3[nH]cc(C(=O)N(C)Cc4ccccc4)c(=O)c3c2)c1,x,x,n,u,x,n
COc1ccc(NC(=O)CCOc2ccc(C)cc2)cc1S(=O)(=O)N1CCCCC1,n,n,n,u,n,u
CN1/C(=C/c2cccc[n+]2C)Sc2ccccc21,n,-67.0,x,0.326µM,n,0.581µM
O=c1cnn(-c2ccc(Cl)cc2Cl)c(-c2ccccc2)c1,n,n,n,23µM,n,u
Nc1[nH]nc2ncc3cc4ccccc4nc3c12,u,-94.9,n,9.2µM,n,18.4µM
O=S(=O)(Nc1ccccc1)c1ccc(-c2cnc(C3CC3)o2)cc1,n,n,n,2.3µM,x,3.7µM
CCN(CC)CCn1c2c(c(SCC(=O)Nc3cccc(C(C)=O)c3)nc1=O)CCCC2,n,n,x,u,n,u
CCCS(=O)(=O)N1CCC(C(=O)N2CCN(Cc3ccccc3)CC2)CC1,n,n,n,n,n,n
Cc1cc(C)c(S(=O)(=O)c2ccccc2F)c(=O)[nH]1,n,n,x,n,n,n
Cc1ccc(C)c(NS(=O)(=O)c2ccc(-c3cnc(C4CC4)o3)cc2)c1,n,n,n,0.0052µM,x,0.0058µM
CCCCCCCCCCCCCCCC[n+]1cccc2ccccc21,n,-102,n,0.23µM,n,0.41µM
COc1ccc(C)cc1NC(=O)Nc1cccc(-c2noc(C)n2)c1,x,x,n,u,x,u
CCc1cccc2c(C(=O)COC(=O)/C=C/c3ccccc3OC)c[nH]c12,n,n,n,n,n,n
CC(C)CN(CC(C)C)c1ccc(/C=C/c2ccnc3ccccc23)cc1,x,x,x,18µM,x,13µM
